The values below come from PubChem BioAssay (NCI).

Compounds without any hit were thinned out: in the full panel of roughly 83,000, 20% have a hit.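 Note: values are percent growth. 100 is the growth of untreated cells, values between 100 and 0 indicate rising inhibition; between -100 and 0 indicates cell death.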 A number with no mark means an inactive call. Active and inactive are the calls of the source. The calls were made as follows: active = growth percent below 10; inactive = the rest.

Test systems include SK-MEL-2 melanoma; EKVX NSCLC; SN12C renal; UO-31 renal; TK-10 renal; ACHN renal; A498 renal; MOLT-4 leukemia; SR leukemia; RPMI-8226 leukemia; OVCAR-8 ovarian; OVCAR-5 ovarian; OVCAR-4 ovarian; SK-OV-3 ovarian; IGROV1 ovarian; OVCAR-3 ovarian; HS 578T breast; NCI/ADR-RES ovarian; CCRF-CEM leukemia.
What all share (assay): NCI-60 one-dose screen, 48 h (100 = growth as untreated, 0 = no growth, -100 = all killed)
Common to all, as to details: 10 µM

With `COc1cc(-c2nn(-c3cccc(NC(=O)CN4CCOCC4)c3)cc2-c2cccnc2)ccc1Cl`, the growth was 82.1% with SK-MEL-2 melanoma; 95.8% in the assay with EKVX NSCLC; 85.4% in the assay on SN12C renal; 68.6% with UO-31 renal; 125% in the assay on TK-10 renal; 87.6% in the assay on ACHN renal. Further, the growth was 93.3% in the assay with A498 renal; 74.3% in the assay on MOLT-4 leukemia; 37.3% with SR leukemia; 60.5% with RPMI-8226 leukemia; 76.4% in the assay on OVCAR-8 ovarian; 108% in the assay with OVCAR-5 ovarian. For the same compound, the growth in the assay with OVCAR-4 ovarian is 101%; in the assay with SK-OV-3 ovarian, 95.8%; with IGROV1 ovarian, 79.6%; in the assay on OVCAR-3 ovarian, 77.2%; in the assay with HS 578T breast, 76.3%; with NCI/ADR-RES ovarian, 59%.
In the case of `CN(C)CCCOc1ccc(NC2=C(Cl)C(=O)C(Nc3ccc(OCCCN(C)C)cc3)=C(Cl)C2=O)cc1`, the growth with SK-MEL-2 melanoma was -40.2% (active); with EKVX NSCLC it was -89% (active); with SN12C renal, -91.6% (active); in the assay on UO-31 renal, -99% (active); in the assay on TK-10 renal, -98.7% (active); with ACHN renal, -94.1% (active). Further, the growth in the assay with A498 renal was -49% (active); with CCRF-CEM leukemia, -31.2% (active); in the assay on MOLT-4 leukemia, -23.4% (active); with SR leukemia, -1.57% (active); with RPMI-8226 leukemia, -44.1% (active); in the assay on OVCAR-8 ovarian, -68.3% (active). In addition, the growth is -60.6% (active) in the assay with OVCAR-5 ovarian; -98.9% (active) in the assay with OVCAR-4 ovarian; 24.4% in the assay with SK-OV-3 ovarian; -68.2% (active) with IGROV1 ovarian; -98.3% (active) in the assay on OVCAR-3 ovarian; -0.291% (active) with HS 578T breast. Besides, in the assay with NCI/ADR-RES ovarian, the growth was 8.96% (active).
On to `O=C1c2ccccc2C(=O)c2c1ccc(C(Br)Br)c2Cl`, for which the growth is 60.7% in the assay with SK-MEL-2 melanoma; 66.6% with EKVX NSCLC; -48.5% (active) in the assay with SN12C renal; 52.4% in the assay with UO-31 renal; 83.9% in the assay with TK-10 renal; -74.1% (active) with ACHN renal. In addition, the growth in the assay with A498 renal is 108%; in the assay with MOLT-4 leukemia, -1.06% (active); with SR leukemia, -51.2% (active); with RPMI-8226 leukemia, -15.5% (active); in the assay on OVCAR-8 ovarian it was 17.1%; in the assay on OVCAR-5 ovarian it was 104%. The growth is 35.5% in the assay on OVCAR-4 ovarian; 93.4% in the assay on SK-OV-3 ovarian; -43.2% (active) in the assay with IGROV1 ovarian; -13.8% (active) with OVCAR-3 ovarian; 85.6% in the assay with HS 578T breast; 64.6% in the assay with NCI/ADR-RES ovarian.
Consider `O=C(CSc1nnc(-c2ccc(Cl)cc2)o1)Nc1ccc(C(=O)/C=C/c2ccc(Cl)cc2)cc1`, for which the growth in the assay with SK-MEL-2 melanoma was 101%; in the assay with EKVX NSCLC it was 129%; with SN12C renal it was 95.9%; with UO-31 renal, 69.4%; with TK-10 renal, 118%; in the assay with ACHN renal it was 114%. In addition, the growth in the assay on A498 renal is 94.7%; in the assay with MOLT-4 leukemia, 92.6%; in the assay with SR leukemia it was 98.3%; with RPMI-8226 leukemia, 92.5%; in the assay on OVCAR-8 ovarian it was 100%; in the assay with OVCAR-5 ovarian, 110%. Moreover, the growth in the assay on OVCAR-4 ovarian was 89.3%; with SK-OV-3 ovarian it was 90.6%; with IGROV1 ovarian, 108%; with OVCAR-3 ovarian, 103%; in the assay on HS 578T breast it was 95.9%; with NCI/ADR-RES ovarian it was 96.4%.
Consider `Cc1nn(-c2ccc(-c3ccc(OC(F)(F)F)cc3)cc2)c2nc(Cc3ccccc3)nc(N)c12`, for which the growth was 87.6% in the assay with SK-MEL-2 melanoma; 72.3% with EKVX NSCLC; 62.8% in the assay on SN12C renal; 28.3% in the assay on UO-31 renal; 68.1% in the assay on TK-10 renal; 16.7% in the assay with ACHN renal. Besides, the growth with A498 renal is 94.2%; in the assay with MOLT-4 leukemia it was 68.6%; in the assay with SR leukemia it was 41.8%; in the assay with RPMI-8226 leukemia, 92.1%; in the assay with OVCAR-8 ovarian, 33%; in the assay on OVCAR-5 ovarian, 57.6%. In addition, the growth in the assay on OVCAR-4 ovarian is 4.27% (active); with SK-OV-3 ovarian, 56.9%; with IGROV1 ovarian it was 47.3%; with OVCAR-3 ovarian it was 46.5%; with HS 578T breast, 55.5%; with NCI/ADR-RES ovarian it was 40.5%.
`C=C(C)[C@@H]1CC[C@]2(COCCC#N)CC[C@]3(C)[C@H](CC[C@@H]4[C@@]5(C)Cc6c([nH]c7ccccc67)C(C)(C)[C@@H]5CC[C@]43C)[C@@H]12`: the growth in the assay with SK-MEL-2 melanoma is 110%; in the assay with EKVX NSCLC, 116%; in the assay on SN12C renal, 98.7%; in the assay with UO-31 renal, 94.2%; in the assay on TK-10 renal, 100%; in the assay with ACHN renal, 95.2%. Also, the growth was 106% in the assay with A498 renal; 86.1% in the assay on MOLT-4 leukemia; 94.7% in the assay with SR leukemia; 86.1% in the assay on RPMI-8226 leukemia; 107% in the assay with OVCAR-8 ovarian; 89.3% in the assay with OVCAR-5 ovarian. In addition, the growth is 88.5% with OVCAR-4 ovarian; 100% with SK-OV-3 ovarian; 105% with IGROV1 ovarian; 93.9% in the assay with OVCAR-3 ovarian; 90.6% in the assay with HS 578T breast; 98.1% in the assay with NCI/ADR-RES ovarian.
For `O=C1c2ccccc2C(=O)c2c1ccc(C(Br)Br)c2[N+](=O)[O-]`, the growth was 77.5% in the assay with SK-MEL-2 melanoma; 46.8% with EKVX NSCLC; 34.4% in the assay with SN12C renal; 50.6% in the assay with UO-31 renal; 73.2% in the assay on TK-10 renal; -16.1% (active) in the assay with ACHN renal. The growth is 26.6% in the assay with A498 renal; -43.4% (active) with CCRF-CEM leukemia; -45.5% (active) with MOLT-4 leukemia; -32% (active) in the assay with SR leukemia; -7.34% (active) in the assay with RPMI-8226 leukemia; 43.1% in the assay on OVCAR-8 ovarian. In addition, the growth is 49.7% in the assay with OVCAR-5 ovarian; -23.9% (active) in the assay on OVCAR-4 ovarian; 88.1% in the assay on SK-OV-3 ovarian; -55% (active) with IGROV1 ovarian; -84% (active) with OVCAR-3 ovarian; 103% in the assay with HS 578T breast. In addition, the growth in the assay with NCI/ADR-RES ovarian was 50.3%.
Regarding `CN1CCN(CC(=O)Nc2cccc(-n3cc(-c4ccncc4)c(-c4ccc(Cl)c(O)c4)n3)c2)CC1`, the growth is 28.2% in the assay on SK-MEL-2 melanoma; 63.6% in the assay on EKVX NSCLC; 64.9% with SN12C renal; 50.2% with UO-31 renal; 103% in the assay on TK-10 renal; 44.7% in the assay on ACHN renal. The growth is 35.6% in the assay on A498 renal; 26.4% in the assay on MOLT-4 leukemia; 5.84% (active) with SR leukemia; 15.9% in the assay on RPMI-8226 leukemia; 57.2% in the assay with OVCAR-8 ovarian; 68.2% with OVCAR-5 ovarian. For the same compound, the growth in the assay with OVCAR-4 ovarian is 59.8%; with SK-OV-3 ovarian it was 55.9%; in the assay on IGROV1 ovarian, 57.5%; in the assay with OVCAR-3 ovarian it was 12.8%; in the assay on HS 578T breast, 38.2%; with NCI/ADR-RES ovarian, 42.2%.
